Screens deposited in PubChem by Johns Hopkins Ion Channel Center.
KCNQ2 pot – potentiators of rat KCNQ2 potassium channel; Potassium voltage-gated channel subfamily KQT member 2 (Rattus norvegicus), O88943; CHO-K1 KCNQ2, FluxOR thallium flux fluorescence; hits give high values; B-score at 10 µM; 310,000 tested, 0.54% active; AID 2239, 2010;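 active = fluorescence ratio B-score at least 3 SD of library B-scores, with initial fluorescence B-score within 3 of them, cut at about 5.3 in these data; same plate scores as AID 2156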;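 also: B-score of peak minus minimum over baseline fluorescence ratio after K+ and Tl+ stimulus; positive B-score means potentiation of KCNQ2 with more thallium influx and brighter signal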
Target sequence (O88943 whole entry, looked up): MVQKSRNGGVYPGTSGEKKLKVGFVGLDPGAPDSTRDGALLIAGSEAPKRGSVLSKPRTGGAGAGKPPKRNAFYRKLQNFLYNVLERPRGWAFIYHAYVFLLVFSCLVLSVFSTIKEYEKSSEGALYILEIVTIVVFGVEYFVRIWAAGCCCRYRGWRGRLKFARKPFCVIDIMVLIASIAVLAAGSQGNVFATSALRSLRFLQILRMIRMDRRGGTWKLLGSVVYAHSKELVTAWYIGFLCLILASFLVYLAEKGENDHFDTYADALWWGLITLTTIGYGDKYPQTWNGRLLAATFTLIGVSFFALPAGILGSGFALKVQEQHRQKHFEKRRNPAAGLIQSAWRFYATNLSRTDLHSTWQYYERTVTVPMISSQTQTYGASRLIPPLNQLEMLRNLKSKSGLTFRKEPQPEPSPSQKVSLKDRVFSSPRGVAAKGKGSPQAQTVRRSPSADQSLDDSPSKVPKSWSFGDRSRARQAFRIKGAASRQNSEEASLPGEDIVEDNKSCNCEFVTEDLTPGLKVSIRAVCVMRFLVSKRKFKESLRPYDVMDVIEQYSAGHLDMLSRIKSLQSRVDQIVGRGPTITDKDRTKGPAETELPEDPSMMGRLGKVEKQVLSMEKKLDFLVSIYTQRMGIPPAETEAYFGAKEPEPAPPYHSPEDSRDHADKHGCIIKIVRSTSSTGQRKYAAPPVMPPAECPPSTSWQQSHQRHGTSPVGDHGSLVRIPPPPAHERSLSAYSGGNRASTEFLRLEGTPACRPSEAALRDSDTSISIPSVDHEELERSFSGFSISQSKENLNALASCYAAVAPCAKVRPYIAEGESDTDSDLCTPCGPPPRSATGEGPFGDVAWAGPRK
KCNQ2 block – rat KCNQ2 potassium channel inhibitors, primary screen, cell-based, CHO-K1, FluxOR thallium flux, B-score | B-score at 10 µM | 20 min; hits give low values | Potassium voltage-gated channel subfamily KQT member 2 (Rattus norvegicus), O88943 | 310,000 tested, 1.1% active;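 active = fluorescence ratio B-score at most minus 3 library SDs, with starting brightness B-score within 2 library SDs, cut at about -5.5 in these data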
KCNQ2 block conf – rat KCNQ2 potassium channel inhibitors, confirmation, cell-based, thallium flux. shares compounds with KCNQ2 block. activity change, negative = inhibition, % at 10 µM. KCNQ2-expressing cells, inhibition; hits give low values. 1,000 tested, 57% active
KCNQ1 spec – human KCNQ1 channel inhibition, counter-screen for KCNQ2 inhibitor project, cell-based, FluxOR thallium flux | shares compounds with KCNQ2 block | KCNQ1-expressing cells, FluxOR thallium flux fluorescence; hits give low values | activity change, negative = inhibition, % at 10 µM | 1,000 tested, 15% active;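 active = activity change at least 3 SD of negative controls below their mean in both duplicate wells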;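 also: CHO cells stably transfected with KCNQ1 and depolarized by potassium stimulus; peak minus minimum fluorescence over baseline after thallium addition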
CHO Tl ctr – thallium flux change in parental CHO cells, counter-screen for KCNQ2 inhibitor project | shares compounds with KCNQ2 block | hits give low values | activity change, % at 10 µM | 1,000 tested, 14% active | AID 493029, 2011
KCNQ2 inh confirm – rat KCNQ2 channel inhibitors, confirmation, cell-based, automated patch clamp, single concentration. shares compounds with KCNQ2 block. KCNQ2-expressing cells, automated patch clamp current. calls only at 10 µM. 550 tested, 49% active. AID 588531, 2011
Of the large screens only hits and unclear results are named; the others gave an inactive call (follow-up assays come after a bar, where shown). A selection: hits, their analogues and other compounds. The true share with any hit is near 1.6%. Unless noted, no rule for the calls is given here.

COCCn1c(Cc2ccccc2)nnc1SCC(=O)NC1CC1	none (no result: KCNQ2 pot)
O=C(COc1ccc(Br)cc1)N1CCOCC1	none (no result: KCNQ2 pot)
CCN1CCN(c2ccc(S(=O)(=O)N3CCCCC3)cc2NC(=O)c2cccc(C(F)(F)F)c2)CC1	none (no result: KCNQ2 pot)
Cc1c(Cl)cccc1NC(=O)CS(=O)(=O)c1ccccc1	none (no result: KCNQ2 pot)
COc1cc(C(=O)COC(=O)C2CCN(c3ccc(C(F)(F)F)cn3)CC2)ccc1OC(F)F	KCNQ2 block -9.9 | KCNQ2 block conf inactive | KCNQ1 spec inactive | CHO Tl ctr inactive
CS(=O)(=O)N(CC(=O)Nc1cccc([N+](=O)[O-])c1)c1ccccc1	none
CN(C)CCNC(=O)/C=C/c1cn(-c2ccccc2)nc1-c1cc2ccccc2oc1=O	none (no result: KCNQ2 pot)
CCOC(=O)C1CCCN(C(=O)c2cc(-c3ccc(C)cc3)nc3ccccc23)C1 (configuration not stated)	KCNQ2 block -5.6
O=C(Nc1ccccc1N1CCOCC1)c1cc(-c2ccncc2)nc2ccccc12	KCNQ2 block -7.2 | KCNQ2 block conf -50% | KCNQ1 spec -45% | CHO Tl ctr -38% | KCNQ2 inh confirm active
CCOn1c(=O)c(-c2cccc(Br)c2)[n+]([O-])c2ccccc21	none (no result: KCNQ2 pot)
O=c1c2c(-c3cccs3)csc2ncn1/N=C/c1ccccn1	none (no result: KCNQ2 pot)
O=C(NC1c2ccccc2-c2ccccc21)N1CCCCC1	KCNQ2 block -6.76 | KCNQ2 block conf -25.0% | KCNQ1 spec inactive | CHO Tl ctr inactive | KCNQ2 inh confirm active
C=CCn1c(C)cc(C(=O)COC(=O)COc2ccccc2C#N)c1C	none (no result: KCNQ2 pot)
Cc1cccc(C)c1NC(=O)/C(=C/c1ccco1)c1ccccc1	none (no result: KCNQ2 pot)
CCc1noc(C)c1C(=O)N(CC)CC(=O)Nc1ccccc1C(F)(F)F	none
CN(c1ccccc1)S(=O)(=O)c1cccc(NC(=O)CSc2ncc(C(F)(F)F)cc2Cl)c1	KCNQ2 pot 9.74
Cc1ccc2c(C)c(C(=O)N3CCN(c4ncccn4)CC3)oc2c1C	KCNQ2 block -8.62 | KCNQ2 block conf -29.0% | KCNQ1 spec inactive | CHO Tl ctr inactive | KCNQ2 inh confirm active
CC(NC(=O)Cc1ccsc1)c1ccc(Cl)cc1Cl (configuration not stated)	none
CC(C)(C)NC(=O)Cn1nnc(-c2ccc(OCc3c(F)cccc3Cl)cc2)n1	none
COc1ccccc1N1CCN(C(=O)CN(C)S(=O)(=O)c2cc(C)ccc2OC)CC1	none (no result: KCNQ2 pot)
COc1ccc(NC(=O)CNc2ccc(C#N)cc2)cc1	none (no result: KCNQ2 pot)
Cn1c(NCc2cccc(Br)c2)nc2ccccc21	KCNQ2 block -9 | KCNQ2 block conf -34% | KCNQ1 spec -28% | CHO Tl ctr -22% | KCNQ2 inh confirm active
CC(=O)C(Cc1ccccc1)NC(=O)CN(C)Cc1ccccc1Cl (configuration not stated)	KCNQ2 block -8.49 | KCNQ2 block conf inactive | KCNQ1 spec inactive | CHO Tl ctr inactive
CC(C)[C@H](NC(=O)OCc1ccccc1)C(=O)OCC(=O)NCCc1ccccc1	KCNQ2 block -7.1 | KCNQ2 block conf inactive | KCNQ1 spec inactive | CHO Tl ctr inactive
Cc1[nH][nH]c(=O)c1C(c1ccc(-c2cccc(C(=O)O)c2)o1)c1c(C)[nH][nH]c1=O	none (no result: KCNQ2 pot)
COc1cc(NC(=O)C2=C(C)OCCS2)c(Cl)cc1C(=O)NCCN(C)C	none
CC(=O)Nc1ccc(S(=O)(=O)Nc2ccccc2N2CCOCC2)cc1Cl	none (no result: KCNQ2 pot)
Cc1ccc(S(=O)(=O)NC(C(=O)OCC(=O)NC(=O)c2cccn2C)C(C)C)cc1 (configuration not stated)	none
O=C(NC(c1ccccc1)c1ccccc1)N1CCOCC1	none (no result: KCNQ2 pot)
Nc1cc(N)nc(SCC(=O)Nc2ccccc2N2CCOCC2)n1	none
COc1ccccc1NC(=O)C1=C(C)NC(SCC(=O)c2ccccc2)=C(C#N)C1c1ccco1 (configuration not stated)	KCNQ2 block -12 | KCNQ2 block conf inactive | KCNQ1 spec inactive | CHO Tl ctr inactive
COC(=O)c1nn(C23CC4CC(CC(C4)C2)C3)c2c1C(=O)N(c1ccc(Br)cc1)C2=O	KCNQ2 block -6.5
O=C(NC1c2ccccc2-c2ccccc21)N1CCOCC1	KCNQ2 block -7 | KCNQ2 block conf -28% | KCNQ1 spec inactive | CHO Tl ctr inactive | KCNQ2 inh confirm active
CCOC(=O)C1CCN(C(c2cc3c(C)ccc(C)c3[nH]c2=O)c2nnnn2C2CCCCC2)CC1 (configuration not stated)	none (no result: KCNQ2 pot)
COc1ccc(C(=O)N2CCCC(C(=O)N3CCN(c4ccccc4)CC3)C2)cc1 (configuration not stated)	none (no result: KCNQ2 pot)
O=C(/C=C/c1ccco1)NC(=S)Nc1ccccc1N1CCCC1	none (no result: KCNQ2 pot)
Cc1ccc2c(c1)-c1c(cnn1CC(=O)O)CO2	none (no result: KCNQ2 pot)
COc1cccc(N2CCN(c3nc(C)cc(=O)[nH]3)CC2)c1	none
Cc1cc(S(=O)(=O)NCCCN2CCOCC2)c(Cl)cc1Cl	none (no result: KCNQ2 pot)
Nc1ccc(CSc2ccc(Cl)cc2)cc1	none
O=C(COC(=O)c1cccc(Br)c1)NCCc1ccccc1	KCNQ2 block -5.66
COc1ccc2ccccc2c1CNC(C)c1ccccc1 (configuration not stated)	none
COc1ccc(/C=C/C(=O)c2ccccc2)cc1COc1ccc(F)cc1	KCNQ2 block -6.6 | KCNQ2 block conf inactive | KCNQ1 spec inactive | CHO Tl ctr inactive
CN(C)C(=O)NC1c2ccccc2-c2ccccc21	none (no result: KCNQ2 pot)
COc1ccc(C(=O)NC(=S)Nc2ccccc2N2CCOCC2)cc1Br	none (no result: KCNQ2 pot)
CCc1ccc(C2C(C#N)=C(N)OC3=C2C(=O)CCC3)s1 (configuration not stated)	none
Cc1ccc(C(=O)N/C(=C\c2ccc(-c3ccc(Cl)cc3)o2)C(=O)NCCCN(C)C)cc1	KCNQ2 block -7.2 | KCNQ2 block conf -18% | KCNQ1 spec inactive | CHO Tl ctr inactive
CCN(c1ccccc1C(=O)O)S(=O)(=O)c1ccc2[nH]c(=O)[nH]c2c1	none
N=c1c(S(=O)(=O)c2ccc(Br)cc2)cc2c(=O)n3ccccc3nc2n1C1CCCCC1	none (no result: KCNQ2 pot)
N#C/C(=C\c1cccnc1)C(=O)Nc1cccc2ccccc12	KCNQ2 block -6.69 | KCNQ2 block conf inactive | KCNQ1 spec inactive | CHO Tl ctr inactive
